ALR inh: inhibitors of human ALR sulfhydryl oxidase, primary screen, biochemical, H2O2 detection, HRP-luminol luminescence, single point. FAD-linked sulfhydryl oxidase ALR (Homo sapiens), P55789. purified ALR, DTT oxidation. inhibition, % (no concentration beside the values). hit rate 3.8% among 290,000. AID 485317, 2010;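 active = mean replicate inhibition above about 79%, with every replicate also reaching it, limit read from the data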
PolyA inh: polyadenylation inhibitors in yeast reporter cells, primary screen, luminescence, S. cerevisiae. S. cerevisiae SKY197-pL101 polyadenylation reporter, beta-gal luminescence; efflux-impaired pdr1/pdr3 knockout yeast; score 100 = 6 SD above DMSO. activity score, % at 12 µM. hit rate 0.02% among 300,000. AID 1875, 2009;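 active = lowest replicate activity score at least 50, where 100 means six control SD above control mean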;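 also: yeast exposed to compound for 9 h at 30 °C; higher score means more reporter readthrough which indicates perturbed polyadenylation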
CaV13 ICDI inh: Disruptors of the CACNA1D IQ motif to Ca2+-dependent inactivation inhibitor domain association, primary screening, Förster resonance energy transfer in intact living … | inhibition, % at 12.3 µM | hit rate 0.098% among 340,000 | HEK cells, CFP/YFP FRET ICDI-IQ, plate reader, 10 min; percent FRET-ratio fall versus neutral wells;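 active = mean replicate inhibition of at least 30% and at least 1% of replicates passing that level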;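 also: 0% = median of the neutral control wells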
M18AAP inhibitor: PfM18AAP inhibitors, malaria aminopeptidase, primary screen, biochemical, QFRET, recombinant enzyme; H-Glu-NHMec fluorogenic cleavage; AID 1822, 2009; M18 aspartyl aminopeptidase (Plasmodium falciparum 3D7); inhibition, % at 7.35 µM; hit rate 1.2% among 290,000;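 active = inhibition above the campaign mean inhibition over all tested compounds plus 3 SD, cut at about 28% in these data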;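 also: 0% = plate median of test compound wells and 100% = 2 mM ZnCl2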
IDE cell activ: human IDE activators in live cells, primary screen, fluorescence polarization, HEK cells, FAbeta-B substrate | Insulin-degrading enzyme (Homo sapiens), P14735 | FAbeta-B cleavage; 0% vehicle, 100% cell-free pure enzyme wells | activation, % at 5.96 µM | hit rate 0.073% among 340,000;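 active = activation above the mean of all tested compounds plus 3 SD, set per screening campaign, cut at about 17% in these data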
Target sequence (P14735 whole entry, looked up): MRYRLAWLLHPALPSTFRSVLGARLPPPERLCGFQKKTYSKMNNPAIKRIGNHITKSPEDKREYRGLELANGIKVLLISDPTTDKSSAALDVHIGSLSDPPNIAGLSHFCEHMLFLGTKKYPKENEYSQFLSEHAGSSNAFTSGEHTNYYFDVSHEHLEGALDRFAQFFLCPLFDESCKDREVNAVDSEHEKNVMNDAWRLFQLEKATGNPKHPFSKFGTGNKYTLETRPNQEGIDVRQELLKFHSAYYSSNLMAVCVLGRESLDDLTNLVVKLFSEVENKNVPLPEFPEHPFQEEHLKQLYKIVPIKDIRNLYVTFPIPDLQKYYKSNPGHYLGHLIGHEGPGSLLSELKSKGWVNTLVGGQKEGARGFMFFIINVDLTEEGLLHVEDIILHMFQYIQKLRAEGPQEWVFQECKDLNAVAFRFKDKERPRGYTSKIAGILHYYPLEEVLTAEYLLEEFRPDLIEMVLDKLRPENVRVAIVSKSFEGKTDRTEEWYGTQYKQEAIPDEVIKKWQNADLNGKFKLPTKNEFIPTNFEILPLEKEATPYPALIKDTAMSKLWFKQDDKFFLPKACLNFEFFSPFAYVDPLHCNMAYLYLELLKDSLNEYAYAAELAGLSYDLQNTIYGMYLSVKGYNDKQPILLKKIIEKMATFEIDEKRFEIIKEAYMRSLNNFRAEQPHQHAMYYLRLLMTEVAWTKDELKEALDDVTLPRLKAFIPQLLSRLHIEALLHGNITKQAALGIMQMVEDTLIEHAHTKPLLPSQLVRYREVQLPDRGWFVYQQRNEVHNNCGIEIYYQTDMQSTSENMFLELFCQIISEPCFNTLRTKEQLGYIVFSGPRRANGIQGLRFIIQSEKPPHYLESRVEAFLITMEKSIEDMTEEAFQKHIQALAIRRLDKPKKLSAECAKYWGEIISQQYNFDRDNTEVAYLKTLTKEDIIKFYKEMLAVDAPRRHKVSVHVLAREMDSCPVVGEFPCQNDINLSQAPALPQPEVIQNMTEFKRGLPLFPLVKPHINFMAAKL
IDE cell inh: human IDE inhibitors in live cells, primary screen, fluorescence polarization, HEK cells, FAbetaB substrate. FAbetaB cleavage. inhibition, % at 5.59 µM. hit rate 0.41% among 320,000;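 active = percent inhibition above the average of all tested compounds plus 3 SD, set per screening campaign, cut at about 16% in these data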;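 also: IDE supplied by intact live HEK cells; FP after avidin binding of uncleaved biotin substrate so inhibition keeps polarization high; 0% = DMSO wells and 100% = 60 µM reference IDE inhibitor Ii1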
* marks the source's active call; other numbers are inactive results. A selection: hits, their analogues and other compounds. The true share with any hit is near 4.1%.

CCn1c(-c2c(Cl)c(C)nn2C)n[nH]c1=S was read as ALR inh 49, PolyA inh -2, CaV13 ICDI inh -20, M18AAP inhibitor 32*, IDE cell activ 0 and IDE cell inh 7.
C=CCN=C1NC(CCc2ccccc2)C(C(=O)OC)=C(C)N1Cc1ccccc1C(F)(F)F (centres undefined) was read as CaV13 ICDI inh -11.
`Cc1onc(-c2c(Cl)cccc2Cl)c1C(=O)c1c[nH]c(C(=O)NCC2CCCO2)c1` (centres undefined) gave PolyA inh 5, CaV13 ICDI inh -6, M18AAP inhibitor 2, IDE cell activ 2 and IDE cell inh 6.
`CC(=O)c1ccc(NC(=O)CCc2nnc3ccc(N4CCCC4)nn23)cc1` gave ALR inh -4, PolyA inh 21, CaV13 ICDI inh -16, M18AAP inhibitor 7, IDE cell activ 3 and IDE cell inh 1.
`Cc1cccc(C(=O)Nc2scc(CC(C)C)c2C(=O)O)c1` gave ALR inh 96*, PolyA inh -10, CaV13 ICDI inh -5, M18AAP inhibitor 2, IDE cell activ -6 and IDE cell inh 4.
For COc1ccc(N2CCN(c3ncccn3)CC2)cc1 the results were ALR inh 99*, PolyA inh 14, CaV13 ICDI inh -6, M18AAP inhibitor 8, IDE cell activ 7 and IDE cell inh -3.
`COC(=O)c1ccc(CNc2ccc(C(C)=O)cc2)cc1` gave CaV13 ICDI inh -8.
`N#C/C(=C/c1ccc(F)cc1)S(=O)(=O)c1ccccc1` gave ALR inh -19, PolyA inh 4, CaV13 ICDI inh -4, M18AAP inhibitor -9, IDE cell activ 3 and IDE cell inh 1.
CCCCOc1cccc(C(=O)Nc2ccc(S(=O)(=O)Nc3nnc(CC)s3)cc2)c1 was read as ALR inh 97*, PolyA inh 7, CaV13 ICDI inh -30, M18AAP inhibitor 0, IDE cell activ 4 and IDE cell inh -3.
`C/C(=N\Nc1ncc(Br)cn1)c1cccc([N+](=O)[O-])c1` gave ALR inh -4, PolyA inh 8, CaV13 ICDI inh -3, M18AAP inhibitor 2, IDE cell activ 3 and IDE cell inh 5.
`O=c1cc(O)nc(SCc2ccccc2)n1-c1ccccc1` gave ALR inh 38, PolyA inh 1, CaV13 ICDI inh -8, M18AAP inhibitor -13, IDE cell activ -2 and IDE cell inh -3.
For COc1ccc(CNc2nc3ccccc3n2Cc2ccc(Cl)cc2)cc1OC the results were ALR inh 5, PolyA inh 11, CaV13 ICDI inh -5, M18AAP inhibitor 6, IDE cell activ 3 and IDE cell inh 0.
For O=C(Nc1ccc(SC(F)F)cc1)c1ccccc1F the results were ALR inh 99*, PolyA inh 0, CaV13 ICDI inh 2, M18AAP inhibitor -4, IDE cell activ 1 and IDE cell inh 0.
`Cc1ccc(-n2c(SCC(=O)Nc3ccc4c5c(cccc35)CC4)nc(O)c(C)c2=O)cc1` gave ALR inh 99*, PolyA inh -2, CaV13 ICDI inh -3, M18AAP inhibitor -9, IDE cell activ -1 and IDE cell inh 1.
Screening CC(C)(C)OC(=O)N/N=C/c1ccc(N2CCOCC2)s1 returned ALR inh 83*, PolyA inh -5, CaV13 ICDI inh -20, M18AAP inhibitor 7, IDE cell activ 1 and IDE cell inh 11.
Screening CC(C)OC(=O)c1cc(C(=O)c2cc(F)ccc2O)coc1=N returned ALR inh 27, PolyA inh 25, CaV13 ICDI inh -4, M18AAP inhibitor -13, IDE cell activ 0 and IDE cell inh -6.
For Cc1noc(NS(=O)(=O)c2ccc(NC(=O)CSc3n[nH]c(-c4ccccc4)n3)cc2)c1C the results were ALR inh 12, PolyA inh -11, CaV13 ICDI inh -6, M18AAP inhibitor -10, IDE cell activ 5 and IDE cell inh 4.

Screening results as filed in PubChem.
